The values that follow come from PubChem BioAssay AID686979 (National Center for Advancing Translational Sciences (NCATS), 2013).

SMILES strings stand for the structures. In all, about 420,000 compounds went through this assay and about 50,000 (12%) were called active. Inconclusive results (about 26%) are left out. Calls follow the shape of the dose curve; as a rule, active = well fitted inhibition curve with a large enough effect; inconclusive = small, poorly fitted or top-dose-only effect; inactive = flat fitted curve, though single readings scatter. Shown is part of a subset that was picked to be rich in actives. A call without a number means that no potency is given here. Where a SMILES comes first, the peptide text is derived from it. The star is where a group is joined. Bz = O=C(c1ccccc1)*
Potency is read from the fitted curve at half-maximal effect.

This experiment is described as follows: qHTS for Inhibitors of human tyrosyl-DNA phosphodiesterase 1 (TDP1): qHTS in cells in presence of CPT. Also: nearly all actives have a fitted effect of over 55% in size. The conditions noted are these: chicken DT40 Tdp1-/-;hTDP1 cells + 20 nM CPT, ATP luminescence, 48 h; series mostly up to 46.2 µM. In short, it runs like this:
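Chicken DT40 Tdp1-/- cells complemented with human TDP1, 400 cells/well, exposed to compounds plus 20 nM camptothecin for at least 48 h at 37 C; viability read as ATP content by CellTiter-Glo luminescence.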
In the case of `O=C(NCCc1ccc(C(F)(F)F)cc1)c1ccc2c(c1)OCO2`, the Potency entry was “inactive”. Consider `Cc1cc(Br)cn2c(Cc3ccccc3C(F)(F)F)c(-c3ccc(Cl)cc3)nc12`, for which the Potency result is “inactive”.

Regarding `Cc1nc(C)c(-c2csc(NCCc3ccccc3)n2)s1`, the Potency was 14.6 µM (active). On the same count and under the same terms, as for `COc1ccc(-c2ccc(Nc3ccc(S(=O)(=O)N4CCCC4)cc3)nn2)cc1OC`, the figure is 16.4 µM (active); as for `COc1ccc(NC(=O)/C(C#N)=C\c2cc(OC)c(OCc3ccc(C(=O)O)cc3)cc2Br)cc1`, “inactive”. For the molecule `COc1ccc(NC(=O)CN(C)CC(=O)Nc2cccc(C(F)(F)F)c2)cc1`, the Potency result was “inactive”. Same read-out and setting: the result for `O=C1N(Cc2ccc3c(c2)OCO3)c2ccccc2C1(O)c1c[nH]c2ccccc12` (stereo not given) reads 18.4 µM (active).

On to `Cc1cc([N+](=O)[O-])c(NC2CCCCC2)c([N+](=O)[O-])c1`, for which the Potency entry was “inactive”. The same measure, in the same setting: the result for `CC(C)OC(=O)CN1CCN(c2ccc(Cl)cc2)CC1` reads “inactive”; that for `COc1ccc(C(=O)NC2CC2)cc1OC1CCN(Cc2cnn(C)c2)CC1`, “inactive”; that for `Nc1nonc1-c1nc2ccccc2n1Cc1ccc(F)cc1`, 16.4 µM (active). Still for that read-out and setting: as for `CC(=O)Nc1ccc2nc(NC(=O)CS(=O)(=O)c3ccc(F)cc3)sc2c1`, the entry is “inactive”. The same measure, in the same setting: the result for `Cc1ccc(C(=O)NCCN2CCOCC2)cc1C` reads “inactive”; that for `CC(=O)c1ccc(NC(=O)Cn2c(=O)oc3ccccc32)cc1`, “inactive”; that for `COc1ccc(C(=O)n2nc(-c3ccc(C)cc3)nc2N)cc1OC`, 13 µM (active).

In the case of `O=C(O)c1ccc(NC(=O)c2ccc(COc3ccc(Cl)cc3)o2)cc1`, the Potency entry was “inactive”. As for `COc1ccc(/C=N/Nc2ccccc2C(=O)O)cc1`, the Potency entry was “inactive”. On the same count and under the same terms, as for `O=C(Nc1cccnc1)c1ccc(Cl)c([N+](=O)[O-])c1`, the entry is “inactive”; as for `Cc1ccc(-c2csc(N3CCN(c4cc5c(cc4Cl)nc(-c4ccncc4)n5CCOCCO)CC3)n2)cc1`, 16.4 µM (active).

For `Nc1ccccc1/C=N\N=C/c1ccccc1N`, the Potency result was “inactive”. Consider `Cc1ccc2cccc(NC(=O)c3ccc(OC(C)C)cc3)c2n1`, for which the Potency is 18.4 µM (active).

With `Cn1nnc2cc(C(=O)NCCC3=CCCCC3)ccc21`, the Potency result is “inactive”. Same read-out and setting: the result for `Cc1cccc2[nH]c(CN(C)C(=O)C3CCC(=O)N(CCc4ccccc4)C3)nc12` (stereo not given) reads “inactive”; that for `Cc1csc(NC(=S)Nc2cccc(Cl)c2)n1`, 1.64 µM (active). On the same count and under the same terms, as for `Cc1cc(Nc2cccc(F)c2)n2ncnc2n1`, the entry is “inactive”; as for `Cc1ccc(CNC(=O)[C@@H](NC(=O)Cc2ccccc2)C(C)C)cc1`, “inactive”. As to `O=C(CSc1nnc(CNC(=O)c2ccccc2)n1-c1ccc(F)cc1)Nc1ccccc1F`, the Potency entry is “inactive”. Still for that read-out and setting: as for `Cc1cccc(N(Cc2ccccc2)C(=O)c2cc(S(=O)(=O)N3CCOCC3)ccc2F)c1`, the figure is 18.4 µM (active); as for `O=C(CN1C(=O)CSC1=O)N1CCCC(Nc2ccc(F)cc2)C1` (stereo not given), “inactive”; as for `CCOC(=O)/C(=C\c1ccc([N+](=O)[O-])cc1)C(=O)c1cc(C(C)=O)c(Nc2ccccc2)s1`, 0.58 µM (active). For `O=C(Nc1ccc(C(=O)O)c(O)c1)c1ccccc1`, the Potency entry was “inactive”. Same read-out and setting: as for `Cc1nn(C(C)C(=O)N2CCOCC2)c(=O)c2nn(-c3ccccc3)c(C)c12` (stereo not given), the entry is “inactive”; as for `O=C(O)c1ccccc1CSc1nc2ccccc2s1`, “inactive”; as for `COc1ccc2oc(=O)cc(CN3CCOCC3)c2c1`, “inactive”. Same read-out and setting: the result for `CC(C)Nc1nc(NCCOc2ccccc2Cl)c2sccc2n1` reads 18.4 µM (active). Same read-out and setting: the result for `Cc1nn(C)c(Cl)c1CN1CCC(Oc2ccc(C(=O)N3CCCC3)cc2)CC1` reads “inactive”; that for `COC(=O)C[n+]1cccc2ccccc21`, “inactive”. As for `C=CCOc1cccc(C2C(C(=O)c3ccc(C)o3)=C(O)C(=O)N2CCCn2ccnc2)c1` (stereo not given), the Potency entry was “inactive”. The same measure, in the same setting: as for `O=S(=O)(NCc1ccccc1Br)c1ccccc1Br`, the entry is “inactive”; as for `CCOc1ccc(-c2nonc2NC(=O)c2oc3ccc(CC)cc3c2C)cc1`, 18.4 µM (active). Still for that read-out and setting: the result for `O=C(NCCS(=O)(=O)N1CCN(c2ccc(F)cc2)CC1)c1ccccc1Br` reads “inactive”; that for `O=C(CN1CCN(c2ccccc2O)CC1)NC(=O)NCc1ccccc1`, “inactive”; that for `O=C(O)CCn1c(SCc2cc(=O)n3ccccc3n2)nc2ccsc2c1=O`, “inactive”.

For the molecule `CCCCCCCCC(=O)NCCOc1ccccc1`, the Potency entry is “inactive”.

For the molecule `COc1ccccc1-c1ccnc(-n2ncc(C(=O)NCCCN3CCOCC3)c2C)n1`, the activity change, negative = growth inhibition is 7.6% [at 9.04 µM] (inactive). Still for that read-out and setting: the result for `O=C(CCN1Cc2ccccc2OC(c2ccccc2)C1)N[C@@H]1CS(=O)(=O)C[C@H]1O` (stereo not given in full) reads 2.04% [at 9.04 µM] (inactive). As for `CCOc1cc(C2C(C(=O)Nc3ccc(OC)cc3)=C(C)Nc3nc(SC)nn32)ccc1O` (stereo not given), the Potency entry is “inactive”. In the case of `CCOC(=O)C1C(c2ccc(OC)c(OC)c2)c2c([nH][nH]c2=O)CC1(C)O` (stereo not given), the Potency entry was “inactive”. On the same count and under the same terms, as for `COc1ccc(NC(=O)CC2SC(N3CCCCC3)=NC2=O)cc1OC` (stereo not given), the entry is “inactive”. In the case of `COc1ccc(OC)c(-n2nnc3c(sc4nc(C)c(Br)c(C)c43)c2=O)c1`, the Potency result was “inactive”. The same measure, in the same setting: as for `CN(C)S(=O)(=O)c1ccc(N/C=C(\[N+](=O)[O-])S(=O)(=O)c2ccccc2)cc1`, the entry is “inactive”; as for `COc1cccc(N(CC(=O)Nc2cccc(F)c2)S(C)(=O)=O)c1`, “inactive”; as for `CCOC(=O)c1ccccc1CN1C(=O)c2ccccc2S1(=O)=O`, “inactive”. `Cn1c(-c2ccccc2)c[n+]2c1CCCCC2`: the Potency result was “inactive”. The same measure, in the same setting: as for `Cc1nnc(NC(=O)Cn2c(=O)sc3ccccc32)s1`, the entry is “inactive”. Still for that read-out and setting: the result for `CC(=O)Nc1ccc(NC(=O)C(C)n2c3ccccc3c3nc(=O)cc(C)n32)cc1` (stereo not given) reads “inactive”. Same read-out and setting: as for `O=C(NC(Cc1ccccc1)C(=O)N1CCCC1C(=O)O)c1ccccc1` (stereo not drawn) (Bz-Phe-Pro-OH; configuration not given here), the entry is “inactive”; as for `C/C(=N\Nc1ccc(S(N)(=O)=O)cc1[N+](=O)[O-])c1cccs1`, “inactive”.

As to `O=C(NCCOc1ccccc1Cl)C(=O)Nc1ccccc1`, the Potency is 20.6 µM (active). On the same count and under the same terms, the result for `COc1ccc(C(=O)CSc2nccc(=O)[nH]2)cc1` reads “inactive”; that for `CC(=O)NCC(=O)N(C)C(C(=O)Nc1ccc2c(c1)OCCO2)c1ccccc1` (stereo not given), “inactive”. Same read-out and setting: as for `S=C(NCC1CCCO1)N1CCN(c2ccc(Cl)c(Cl)c2)CC1` (stereo not given), the figure is 20.6 µM (active); as for `O=C(NCc1ccccc1)c1ccc2c(c1)nc1n2CCCCC1`, “inactive”; as for `Cc1c(C(=O)Nc2cccc(Cl)c2)cn2c(nc3ccccc32)c1C#N`, 16.4 µM (active). Still for that read-out and setting: as for `CCC(C)C(CO)NC(=O)/C=C/[C@H]1O[C@@H](n2cnc3c(NC(=O)c4ccccc4)ncnc32)[C@H](O)[C@@H]1O` (stereo not given in full), the entry is “inactive”.

Take `O=S(=O)(Nc1ccc2[nH]ncc2c1)c1ccccc1Cl`: the Potency result was “inactive”. The same measure, in the same setting: the result for `CC(=O)Nc1ccc(-c2nc3ccccc3o2)cc1` reads “inactive”; that for `CCOC(=O)N1CCN(C(c2cccnc2)c2ccc3cccnc3c2O)CC1` (stereo not given), 3.66 µM (active); that for `COc1ccc(C(N)c2csc(NC(=O)Nc3cccc(C(F)(F)F)c3)n2)cc1` (stereo not given), 18.4 µM (active).

Turning to `O=C1CC(c2cccc(Cl)c2)CC(O)=C1C=Nc1ccccc1` (stereo not given), the Potency result was “inactive”. For the molecule `Cc1ccc2nc(NC(=O)CSc3nc(=O)n(CCCN(C)C)c4c3CCC4)sc2c1`, the Potency is 9.2 µM (active). The same measure, in the same setting: as for `COC(=O)c1cc(NC(=O)CC2C(=O)NCCN2C(=O)c2ccc(F)cc2)cc(C(=O)OC)c1` (stereo not given), the entry is “inactive”. Still for that read-out and setting: as for `CN(C)c1ccc(-c2nnc(-c3cccnc3)o2)cc1`, the entry is “inactive”; as for `COC(=O)N(C)C[C@@H]1OCc2cnnn2CCCC(=O)N([C@@H](C)CO)C[C@@H]1C`, “inactive”; as for `CCOC(=O)N1CCN(C(=O)C2CCN(c3ncnc4c3sc3cccc(F)c34)CC2)CC1`, 8.2 µM (active). Still for that read-out and setting: the result for `Cc1cccc(C)c1NC(=O)CSc1nc2c([nH]1)c(=O)n(C)c(=O)n2C` reads “inactive”.

On to `COc1ccc(S(=O)(=O)c2c[nH]c(=S)[nH]c2=O)cc1Cl`, for which the Potency result was “inactive”. On the same count and under the same terms, the result for `C=CCn1c(=NC(=O)c2cccs2)sc2cc(NC(C)=O)ccc21` reads 13 µM (active); that for `CCC(=O)Nc1ccccc1N1CCN(S(C)(=O)=O)CC1`, “inactive”; that for `Cc1ccc(CN2C(=O)CCC2C(=O)NCCCN2CCCCC2C)cc1` (stereo not given), “inactive”. On to `Nn1c(SCC(=O)NC2CCCC2)nnc1-c1ccccc1F`, for which the Potency result was “inactive”. Still for that read-out and setting: the result for `CS(=O)(=O)N1CCN(C(=O)CSc2ccccc2)CC1` reads “inactive”; that for `COc1ccc(-c2nc(SCC(=O)N3CCCC3)n[nH]2)cc1`, “inactive”; that for `COc1ccccc1NC(=O)c1oc2ccccc2c1NC(=O)C(C)C`, 10.3 µM (active). On the same count and under the same terms, as for `COc1ccccc1NC(=O)c1cc(N2C(=O)C3C4CCC(C4)C3C2=O)ccc1Cl` (stereo not given), the entry is “inactive”.

Turning to `Cc1ccc(-n2nnnc2CNC(=O)c2ccccc2C)cc1C`, the Potency result is “inactive”. The same measure, in the same setting: the result for `CC1CN(C(=O)c2ccccc2NS(=O)(=O)c2cccc([N+](=O)[O-])c2)CC(C)O1` (stereo not given) reads “inactive”. As to `COc1ccc(-c2cc(C(=O)N3CCN(c4ccc(F)cc4)CC3)no2)cc1`, the Potency result was “inactive”. On to `S=c1[nH]nc(-c2cccs2)n1/N=C/c1cccs1`, for which the Potency result is “inactive”. Same read-out and setting: as for `CCN1CCN(C(=O)CSc2ccc(C)cc2)CC1`, the entry is “inactive”; as for `CCCN(C(=O)CSc1nnc(N)s1)c1c(N)n(Cc2ccccc2)c(=O)[nH]c1=O`, “inactive”; as for `O=C1CCC(C(=O)Nc2ccc(OC(F)F)cc2)N1` (stereo not given), “inactive”.

In the case of `Cc1ccc(N2CC(NC(=O)Cc3cccs3)CC2=O)cc1` (stereo not given), the Potency entry was “inactive”.

For the molecule `COC(=O)c1cc(NC(=O)c2cccnc2)ccc1N1CCOCC1`, the Potency result was “inactive”. The same measure, in the same setting: as for `COc1ccc2nc(Nc3nc(-c4ccncc4)cs3)sc2c1`, the entry is “inactive”; as for `Cc1cc(-c2ccccc2)n2nc(-c3ccccc3)cc2n1`, “inactive”. The same measure, in the same setting: as for `CC(=O)c1cccc(NC(=O)CSc2nc3c(c(=O)[nH]2)CCC3)c1`, the entry is “inactive”; as for `CC(=O)NC(=S)NNC(=O)c1ccc(Br)cc1`, 6.51 µM (active). Consider `CCCC/C(C)=N/NC(=O)NC1CCCCC1`, for which the Potency result is “inactive”.

`O=C(O)c1cc([N+](=O)[O-])c(Nc2cccc3ccccc23)c([N+](=O)[O-])c1`: the Potency result is “inactive”. On the same count and under the same terms, as for `CC(=O)c1sc(N/N=C/c2ccc(C(C)C)cc2)nc1C`, the entry is “inactive”; as for `C=CC1C(OC2OC(CO)C(O)C(O)C2O)OC=C(C(=O)OC)C1CC1CC(=O)CC(CC(=O)CCc2ccc(O)cc2)O1` (stereo not given), “inactive”; as for `CCCC1C(=O)N2C(N(C)C)=Nc3ccc(C)cc3N2C1=O` (stereo not given), “inactive”. On the same count and under the same terms, as for `CCN1C(=NCCc2cccnc2)N[C@@H](c2ccccc2)[C@H](C(=O)OC)[C@H]1C`, the entry is “inactive”.

`CCCCn1c(SCC(=O)N2CCCC2=O)nc2cc(S(N)(=O)=O)ccc21`: the Potency entry is “inactive”.
